These results are taken from PubChem BioAssay AID430 (Sanford-Burnham Center for Chemical Genomics, 2006).

SMILES strings stand for the structures. Hit rate of the full screen: of about 63,000 compounds, about 1,100 (1.7%) were called active. Shown is part of a subset that was picked to be rich in actives. Measured potencies and affinities stand elsewhere. Unmarked numbers belong to inactive results. Cut-off read from the data, not from the text of the source: active = cytotoxicity above about 50%; inactive = the rest.

The assay is described as follows: HPDE-C7 pancreatic duct cell viability loss – fluorescence, HTS (AID 430).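 Note: cells exposed to compound for 48 hours before viability readout; 0% = vehicle and 100% = reference cytotoxic drug.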 To be noted: HPDE-C7 pancreatic duct cells viability, at 10 µM, active compounds read high.
Take `NC1=NC(=O)CC(C(=O)NCc2ccccc2)S1` (centres undefined): the cytotoxicity is -6.8%.

For the compound `CCOC(=O)c1ccc(-n2c(=O)[nH]c3ccccc3c2=O)cc1`, the cytotoxicity is -12.3%.

Take `COc1ccc(-n2nnnc2-c2cccnc2)cc1`: the cytotoxicity was -6.7%.

Regarding `CCOC(=O)c1sc(NC(=O)CCSC)nc1C`, the cytotoxicity was 26.2%.

Take `CCOC(=O)CSC1=C(C#N)C(c2ccc(C)s2)CC(=O)N1` (centres undefined): the cytotoxicity is 54.7% (active).

As to `CCCCn1c(=O)[nH]c(=O)c2c1nc(COC(=O)c1c(C)noc1C)n2CCC`, the cytotoxicity was -7%.

`Cc1nc2ccc(N3C(=O)CCC3=O)cc2[nH]1`: the cytotoxicity was -18.8%.

Take `O=C(c1ccco1)N1CCN(c2nc(C(F)(F)F)nc3c2nnn3Cc2ccccc2)CC1`: the cytotoxicity was 11.6%.

As for `Oc1c(C(c2cccs2)N2CCN(c3ccccc3)CC2)sc2ncnn12` (centres undefined), the cytotoxicity is -10%.

For `COCCCn1c(=O)c2ccccc2c2ccccc2c1=O`, the cytotoxicity is -14.8%.

For the compound `CN1CCN(c2nc(N3CCN(CCO)CC3)nc3ccccc23)CC1`, the cytotoxicity was -2.1%.

On to `COc1ccc(CNC(=O)C(C#N)c2nc3ccccc3nc2N2CCN(C)CC2)cc1` (centres undefined), for which the cytotoxicity was 72% (active).

As for `Oc1ccc(Nc2nc(N3CCCC3)c3ccccc3n2)cc1`, the cytotoxicity is 73.1% (active).

Regarding `c1ccc(-c2cn3nc(-c4ccccc4)sc3n2)cc1`, the cytotoxicity is -10.8%.

Take `CCOc1ccc(S(=O)(=O)Nc2cc(OC)ccc2OC)cc1`: the cytotoxicity is 73.1% (active).

Consider `O=C(CSC1=NCCS1)Nc1ccccc1F`, for which the cytotoxicity is -3.4%.

For `COc1ccc(F)cc1CN1CCN(c2cc(C)nc3c4c(C)cc(C)nc4nn23)CC1`, the cytotoxicity was 9.9%.

Turning to `NC1=NC2(CCCCC2)n2c(nc3ccccc32)N1`, the cytotoxicity was 11.9%.

Turning to `Cc1c(C#N)c(SCC(N)=O)nc2c1CCCC2`, the cytotoxicity was -21%.

Take `CC(C)CC(=O)Nc1cccc(-c2cn3ccsc3n2)c1`: the cytotoxicity was 2.6%.

`COc1ccccc1CN1C(=O)CCC1(C)C(=O)NC1CCCCCC1` (centres undefined): the cytotoxicity was -12.9%.

On to `CCC(C)NCC(O)COCc1ccc(Cl)cc1` (centres undefined), for which the cytotoxicity was 9.9%.

On to `CCCCS(=O)CC(COc1ccc(Cl)cc1)OC(=O)c1ccccc1` (centres undefined), for which the cytotoxicity is -8.9%.

Consider `O=C(Cc1cn2ccsc2n1)Nc1cccc2cnccc12`, for which the cytotoxicity was 11.4%.

As to `COc1c(Br)cc(Br)cc1/C=N/n1c(C)nnc1C`, the cytotoxicity is 2.9%.

For `O=C(CSc1ccc2nnc(-c3ccccc3)n2n1)N1CCN(c2ccccc2)CC1`, the cytotoxicity is -3.5%.

In the case of `Cc1cc(C)cc(N2C(=O)C3C4C=CC(C4)C3C2=O)c1` (centres undefined), the cytotoxicity is -5.5%.

With `Cc1cc2nc(-c3ccc(SCC(=O)N4CCOCC4)nc3)[nH]c2cc1C`, the cytotoxicity is -15.5%.

As to `Cc1ccnc(SCC(=O)Nc2oc(-c3ccccc3)c(-c3ccccc3)c2C#N)n1`, the cytotoxicity was 24.1%.

For `O=c1c2ccccc2oc2ncccc12`, the cytotoxicity was -24.9%.

As for `CC(CCc1ccccc1)NC(=O)C1CCN(S(=O)(=O)N2CCCCC2)CC1` (centres undefined), the cytotoxicity is -21.3%.

As for `O=C(c1ccco1)N1CCN(c2c(-c3ccccc3)c3cc(Cl)ccc3[nH]c2=O)CC1`, the cytotoxicity is 83.6% (active).

As to `Cc1ccc(S(=O)(=O)CCc2nnc(NC(=O)c3cnccn3)s2)cc1`, the cytotoxicity was -8.2%.

Turning to `COc1ccc2[nH]c(=O)c(CN(Cc3nnnn3Cc3ccc(F)cc3)CC3CCCO3)cc2c1` (centres undefined), the cytotoxicity is -39.9%.

Regarding `c1ccc(COc2ccc(OCCCn3cncn3)cc2)cc1`, the cytotoxicity is -20.8%.

With `Cc1ccccc1C(=O)N1CCN(c2ccc(NC(=O)c3ccco3)cc2Cl)CC1`, the cytotoxicity is 11.7%.

For `CC(C)c1ccc(OC(=O)NCCO)cc1`, the cytotoxicity was -0.9%.

Regarding `Cn1c(C(=O)N2CCCC2)cc2c(=O)n(C)c3ccccc3c21`, the cytotoxicity is 14.1%.

As for `Cc1ccc(S(=O)(=O)Nc2ccc3c(c2)nc2n3CCN(Cc3ccccc3)C2)cc1`, the cytotoxicity is 10.2%.

For the compound `FC(F)(F)c1cc(-c2cccs2)nc(N2CCOCC2)n1`, the cytotoxicity is -7.3%.

In the case of `CC1CCN(c2nc3ccccc3nc2C(C#N)S(=O)(=O)c2ccccc2)CC1` (centres undefined), the cytotoxicity was 12.4%.

As to `COc1ccc(CCn2c(N)c(C(=O)NCc3ccco3)c3nc4ccccc4nc32)cc1OC`, the cytotoxicity is 32.4%.

Turning to `COc1ccc(NC(=O)CSc2nnc(CNC(=O)c3ccco3)o2)c(OC)c1`, the cytotoxicity was -0.9%.

For the compound `O=C(CCN1CCc2ccccc21)c1ccc2c(c1)OCCO2`, the cytotoxicity was 1.9%.

Consider `COc1ccc(CCNC(=O)CN2CCN(c3cccc(Cl)c3)CC2)cc1OC`, for which the cytotoxicity is 1.7%.

For `COCC(=O)Nc1nc2n(n1)C(c1ccc(OC)cc1)CC(c1ccc(OC)cc1)N2` (centres undefined), the cytotoxicity is 2.7%.

As to `O=C(CN(Cc1ccc2c(c1)OCO2)C(=O)c1cnsn1)NC1CCCC1`, the cytotoxicity is 7%.

As for `O=C(CSc1nnc(-c2ccco2)c(-c2ccco2)n1)Nc1ccccc1`, the cytotoxicity was 9.9%.

Regarding `CCOC(=O)c1ccc(NC(=O)CSc2nc3c(c(=O)n2CC)SC(C)C3)cc1` (centres undefined), the cytotoxicity is 55.3% (active).

In the case of `CCc1nc(SCC(=O)N2CCCc3ccccc32)c2c(=O)n(C)c(=O)n(C)c2n1`, the cytotoxicity was -9%.

Take `CC(C)C(=O)Nc1ccc(NC(=O)c2cccc(F)c2)cn1`: the cytotoxicity was -7.5%.

Consider `COC(=O)c1ccccc1NC(=O)c1cnc2sccn2c1=O`, for which the cytotoxicity was 2.7%.

Consider `Cc1cccc(N(Cc2nnc3n2CCCCC3)C(=O)Nc2ccccc2)c1`, for which the cytotoxicity is -21.7%.

Consider `Cc1ccc(-n2nnc3c(=O)n(Cc4ccccc4C)cnc32)cc1`, for which the cytotoxicity was 0.5%.

`COc1cccc(-n2ccnc2SCC(=O)Nc2cc(OC)ccc2OC)c1`: the cytotoxicity is -21%.

As for `CC(=NCC1CCCO1)C1=C(O)CC(C)(C)CC1=O` (centres undefined), the cytotoxicity was -12.6%.

As for `CCOC(=O)C1CCN(C(=O)CN(Cc2ccc(Cl)cc2)S(C)(=O)=O)CC1`, the cytotoxicity was -1%.

For `COC(=O)Cc1cc(=O)n(-c2ccccc2)[nH]1`, the cytotoxicity was -18.7%.

`COc1ccc(-n2c(Cc3cccn3C)nnc2SCC(=O)NCC2CCCO2)cc1` (centres undefined): the cytotoxicity is -8.1%.
